Screening data (PubChem)
Rows were chosen to be rich in hits. Some 3.5% of all compounds tested hit in one or more screens of this group.
TEAD-YAP inh: TEAD-YAP interaction inhibition; HEK-TIYL cells, TEAD-Gal4/YAP UAS-luciferase luminescence; inhibition, % at 9.12 µM; 1.4% of 640,000 active; in the data active = inhibition above about 32%;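 note: 0% = median of test compound wells and 100% = reference inhibitor wells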
GPR151 activ: human GPR151 activation; PathHunter beta-arrestin GPR151 cells, luminescence; activation, % at 11.2 µM; 1% of 650,000 active; AID 1508602; in the data active = activation above about 4.9%;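 note: 0% = median of compound wells and 100% = cells with positive control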
MITF inh: human MITF inhibition, primary screen; O75030; AlphaScreen MITF homodimerization, bead proximity signal; inhibition, % at 2.6 µM; 0.91% of 650,000 active; in the data active = inhibition above about 50%;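 note: 0% = vehicle wells with protein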
FBW7 activator: activators of human E3 ligase FBW7; normalized activity (activation), % at 26.1 µM; 0.13% of 650,000 active; AlphaScreen FBW7–phospho-cyclin E peptide binding, activator screen; Q969H0; in the data active = normalized activity above about 1.9%;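 note: purified mutant Fbw7 with reduced substrate affinity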
GPR151 confirm: confirmation of human GPR151 activators | activation, % at 11.2 µM | GPR151 PathHunter beta-arrestin cells, luminescence, 90 min; % of EA-reagent control over plate median | shares compounds with GPR151 activ | AID 1508609 | 6,700 tested, under 10 active;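 active = mean percent activation across replicates above the confirmation screen cutoff of 4.91%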
GPR119 ag: activates human GPR119 in a GPR151 counter-screen; shares compounds with GPR151 activ; 0.3% of 6,700 active; GPR119 PathHunter beta-arrestin cells, luminescence, 90 min; 0 = compound-well median, 100 = enzyme-acceptor control; activation, % at 11.2 µM;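 active = mean percent activation in the counterscreen above 29.09%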;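 note: counterscreen on off-target GPR119 to flag nonselective hits from the GPR151 activator screen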
Target sequence (Q8TDV5 whole entry, looked up): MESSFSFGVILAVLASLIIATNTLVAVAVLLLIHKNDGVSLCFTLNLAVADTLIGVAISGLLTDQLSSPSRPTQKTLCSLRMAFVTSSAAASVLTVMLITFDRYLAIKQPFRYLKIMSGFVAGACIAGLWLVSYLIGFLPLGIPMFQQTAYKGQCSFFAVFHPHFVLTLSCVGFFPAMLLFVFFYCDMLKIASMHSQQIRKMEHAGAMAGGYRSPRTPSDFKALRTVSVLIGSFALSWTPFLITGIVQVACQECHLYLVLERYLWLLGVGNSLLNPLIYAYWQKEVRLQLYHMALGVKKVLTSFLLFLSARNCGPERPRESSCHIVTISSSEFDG
* marks the source's active call; other numbers are inactive results; . = no result shown.

SMILES | TEAD-YAP inh | GPR151 activ | MITF inh | FBW7 activator | GPR151 confirm | GPR119 ag
COCCNC(=O)c1cccc(OC2CCN(C(C)CSC)CC2)c1 (centres undefined) | 4 | 7.0* | -2 | 0 | 0 | 10
FC(F)(F)c1cccc(NC(=S)N2CCSC2c2ccc(Br)cc2)c1 (centres undefined) | -5 | 6.4* | -12 | 0 | 1 | -2
Cc1ccc(-c2noc(-c3ccco3)n2)cc1 | -7 | -5 | 0 | 0 | . | .
Fc1cccc(-c2cc3nc4c(c(N5CCOCC5)n3n2)CCC4)c1 | 0 | 6.7* | 7 | 0 | 2 | 9
CN(CCC#N)c1ncnc2c1oc1ccccc12 | -9 | 10* | -7 | 0 | 0 | 4
O=C(NC1CC1)c1ccc(-c2nc(NCc3nc4ccccc4[nH]3)c3ncn(-c4ccccc4)c3n2)cc1 | 73* | 5.0* | -1 | 1 | 0 | 4
O=C(Nc1ccc(I)cc1)Nc1ccc2c(c1)OCO2 | -30 | 5.8* | -1 | 0 | -1 | -12
Cn1c(=O)c2c(nc(SCC(=O)O)n2Cc2ccc(Cl)cc2Cl)n(C)c1=O | 3 | 1 | -3 | 0 | . | .
O=C(c1ccc2c(=O)n(CCc3ccccc3)c(=S)[nH]c2c1)N1CCN(c2ccccc2)CC1 | -2 | 6.3* | -4 | 0 | 0 | 13
Cn1c(=O)[nH]c(=O)c2c1nc(NCc1ccccc1)n2Cc1ccccc1 | -2 | 0 | 6 | 0 | . | .
COc1ccc(/C=N/Nc2nnc(C)c(=O)[nH]2)cc1 | -5 | -1 | -11 | 0 | . | .
O=C(CC1C(=O)NCCN1Cc1ccc2ccccc2c1)NC1CCOCC1 (centres undefined) | 10 | 0 | 7 | 0 | . | .
O=C(CCl)Nc1ccccc1N1CCCCCC1 | 14 | -1 | -3 | 0 | . | .
CN(C)c1ccc(C2CC(c3c(-c4ccccc4)c4cc(Cl)ccc4[nH]c3=O)=NN2C(=O)Cc2ccccc2)cc1 (centres undefined) | 13 | 2 | 28 | 0 | . | .
CCc1c(C)c2ccc(OCC(=O)OC)c(C)c2oc1=O | 6 | 5.1* | 2 | 0 | 0 | -8
CC(N)C(=O)Nc1ccccc1-c1ccccc1 (centres undefined) | 2 | 0 | 7 | 0 | . | .
Cc1nc2sccn2c(=O)c1S(=O)(=O)N1CCC(Cc2ccccc2)CC1 | -4 | 6.2* | 5 | 0 | 0 | 0
CC(Sc1ccccc1)C(=O)Nc1ccc(F)cc1F (centres undefined) | -5 | -1 | 0 | 1 | . | .
Cc1nc2cnc(-c3ccc(O)cc3)cn2c1NC(=O)c1cccs1 | -1 | 0 | 3 | 0 | . | .
COc1ccc(-c2cc(C(F)(F)F)n3nc(C(=O)NCc4cccs4)cc3n2)cc1OC | -1 | 7.2* | 0 | 0 | 0 | 12
O=C(/C=C/c1cccc2ccccc12)NCc1ccccc1 | -7 | 5.0* | 15 | 0 | -1 | -8
Cc1cc(Nc2ccc(N3CCOCC3)cc2)nc(Nc2ccc(-n3ccnc3)cc2)n1 | 99* | 8.9* | 4 | 0 | 3 | 63*
c1ccc2c(c1)ccc1nnc(-c3c[nH]c4ccccc34)n12 | 7 | -1 | 18 | 0 | . | .
Cc1nc2cnc(-c3ccc(O)cc3)cn2c1NC(=O)c1ccccc1 | 8 | 0 | -3 | 0 | . | .
NC(=O)C1CCN(C(=O)c2ccc3c(=O)n(-c4ccccc4)c(SCc4ccc(Cl)cc4)nc3c2)CC1 | 24 | 0 | -10 | 0 | . | .
SMILES | TEAD-YAP inh | GPR151 activ | MITF inh | FBW7 activator | GPR151 confirm | GPR119 ag
CCOc1ccc(S(=O)(=O)Nc2cc3c(C(=O)OCc4ccccc4)c(C)oc3c3ccccc23)cc1 | -1 | 1 | -2 | 0 | . | .
CCOc1ccc(N(CC)C(=O)C(=O)Nc2ccc3nc4n(c(=O)c3c2)CCCCC4)cc1 | 8 | 11* | 12 | 1 | 1 | 5
Cc1ccc(C)c(N2C(=O)CN(S(C)(=O)=O)CC2(C)C(=O)NC2CCCCCC2)c1 (centres undefined) | 3 | 0 | 12 | 0 | . | .
C=CCN(c1ccc(C(=O)O)cc1)S(C)(=O)=O | -7 | -2 | 12 | 0 | . | .
COCCNCCCOc1ccc(C)cc1[N+](=O)[O-] | -1 | 7.3* | 31 | 0 | -1 | -9
CSCCC(N=C1NS(=O)(=O)c2ccccc21)C(=O)NCc1ccc(Cl)cc1 (centres undefined) | 0 | 1 | -12 | 0 | . | .
CSc1ccc(CN2CCCC(c3ccn[nH]3)C2)cc1 (centres undefined) | 17 | -1 | 6 | 0 | . | .
COc1ccccc1C1C(C#N)=C(N)OC2=C1C(=O)CC(c1ccccc1)C2 (centres undefined) | -11 | 1 | 9 | 0 | . | .
CCOC(=O)C1CCN(c2nc(-c3ccc(Br)cc3)nc3ccccc23)CC1 | 7 | 1 | 0 | 0 | . | .
N#C/C(=C\c1cc(Cl)ccc1O)c1nc2ccccc2[nH]1 | -22 | 5.7* | 8 | 0 | 2 | 8
O=C(O)c1cccc(COc2cccc(Cl)c2)c1 | -37 | -13 | 10 | 0 | . | .
COc1ccc(/C=c2/sc3nc4ccccc4n3c2=O)c(OC)c1 | -24 | -1 | 19 | 0 | . | .
O=C(OCCN1CCOCC1)c1ccc(O)c(O)c1 | 4 | 1 | 17 | 0 | . | .
CC1CCN(C(=O)Cn2nc(SCc3ccccn3)nc2N)CC1 | 5 | 17* | 26 | 0 | 0 | 2
CCc1c(C)sc(NC(=S)NCc2ccc(S(N)(=O)=O)cc2)c1C(=O)OC | -6 | 6.3* | 12 | 0 | -1 | -12
O=C(/C=C/c1ccc(-c2ccc(Br)cc2)o1)N1CCOCC1 | -45 | 5.4* | 0 | 0 | 0 | -4
O=C(COc1ccc(Cl)cc1Br)N/N=C/c1cc([N+](=O)[O-])ccc1O | -4 | 5.1* | -5 | 0 | 1 | 11
CCOC(=O)N1CCN(Cc2cc(=O)oc3ccc(OC)cc23)CC1 | -23 | 14* | 12 | 0 | 0 | 1
CCN1C(=C2C(=O)c3ccccc3C2=O)C=Cc2cc(C)ccc21 | -44 | 1 | 9 | 0 | . | .
O=C(Nc1ccc2nn(-c3ccccc3)nc2c1)C(F)(F)F | -16 | 0 | -17 | 0 | . | .
COc1ccc(N=C2SC(CC(=O)Nc3ccc(OC)cc3OC)C(=O)N2C)cc1 (centres undefined) | 0 | 6.6* | -4 | 0 | 4 | 2
CCCCN(CCCC)S(=O)(=O)c1ccc(NC(=O)c2ccco2)cc1 | 1 | 3 | 14 | 0 | . | .
C/C=C(\C)CN1CCc2nnc(CNC(=O)CCc3cccnc3)n2CC1 | 5 | 15* | 9 | 0 | 0 | -4
Fc1ccccc1-c1cnc2c(NCc3cccnc3)nccn12 | -35 | -1 | -6 | 0 | . | .
